Test [1] has as its target T1, Serine/threonine-protein kinase D2 (Homo sapiens) (UniProt Q9BZL6).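 Further: mean value of PRKD2 inhibition, from the GSK PKIS screening panel.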
T1 sequence (whole entry): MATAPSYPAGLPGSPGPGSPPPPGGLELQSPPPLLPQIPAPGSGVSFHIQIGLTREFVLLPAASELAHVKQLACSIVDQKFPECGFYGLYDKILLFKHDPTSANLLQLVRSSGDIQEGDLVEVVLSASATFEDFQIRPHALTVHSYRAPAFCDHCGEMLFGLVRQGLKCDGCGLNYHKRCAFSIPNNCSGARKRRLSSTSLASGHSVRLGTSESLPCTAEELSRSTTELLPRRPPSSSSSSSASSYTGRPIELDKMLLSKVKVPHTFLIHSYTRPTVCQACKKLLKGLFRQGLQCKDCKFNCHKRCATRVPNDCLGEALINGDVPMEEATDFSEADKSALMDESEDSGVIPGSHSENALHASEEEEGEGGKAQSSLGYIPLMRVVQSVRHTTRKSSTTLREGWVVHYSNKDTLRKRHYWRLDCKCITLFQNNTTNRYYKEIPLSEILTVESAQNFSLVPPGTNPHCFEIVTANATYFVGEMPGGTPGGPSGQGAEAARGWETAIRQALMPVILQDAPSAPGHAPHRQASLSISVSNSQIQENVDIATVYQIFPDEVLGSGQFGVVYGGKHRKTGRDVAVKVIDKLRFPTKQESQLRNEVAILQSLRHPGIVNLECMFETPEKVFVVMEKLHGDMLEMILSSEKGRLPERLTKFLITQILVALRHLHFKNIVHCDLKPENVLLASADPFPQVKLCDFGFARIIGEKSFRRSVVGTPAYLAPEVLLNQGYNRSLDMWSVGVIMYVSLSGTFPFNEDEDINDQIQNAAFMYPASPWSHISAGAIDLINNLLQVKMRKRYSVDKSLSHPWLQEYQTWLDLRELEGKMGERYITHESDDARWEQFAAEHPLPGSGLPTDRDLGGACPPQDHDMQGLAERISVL
Conditions: at 1 µM.

Test [2] concerns the target T2, Serine/threonine-protein kinase D3 (Homo sapiens) (UniProt O94806).
T2 sequence (whole entry): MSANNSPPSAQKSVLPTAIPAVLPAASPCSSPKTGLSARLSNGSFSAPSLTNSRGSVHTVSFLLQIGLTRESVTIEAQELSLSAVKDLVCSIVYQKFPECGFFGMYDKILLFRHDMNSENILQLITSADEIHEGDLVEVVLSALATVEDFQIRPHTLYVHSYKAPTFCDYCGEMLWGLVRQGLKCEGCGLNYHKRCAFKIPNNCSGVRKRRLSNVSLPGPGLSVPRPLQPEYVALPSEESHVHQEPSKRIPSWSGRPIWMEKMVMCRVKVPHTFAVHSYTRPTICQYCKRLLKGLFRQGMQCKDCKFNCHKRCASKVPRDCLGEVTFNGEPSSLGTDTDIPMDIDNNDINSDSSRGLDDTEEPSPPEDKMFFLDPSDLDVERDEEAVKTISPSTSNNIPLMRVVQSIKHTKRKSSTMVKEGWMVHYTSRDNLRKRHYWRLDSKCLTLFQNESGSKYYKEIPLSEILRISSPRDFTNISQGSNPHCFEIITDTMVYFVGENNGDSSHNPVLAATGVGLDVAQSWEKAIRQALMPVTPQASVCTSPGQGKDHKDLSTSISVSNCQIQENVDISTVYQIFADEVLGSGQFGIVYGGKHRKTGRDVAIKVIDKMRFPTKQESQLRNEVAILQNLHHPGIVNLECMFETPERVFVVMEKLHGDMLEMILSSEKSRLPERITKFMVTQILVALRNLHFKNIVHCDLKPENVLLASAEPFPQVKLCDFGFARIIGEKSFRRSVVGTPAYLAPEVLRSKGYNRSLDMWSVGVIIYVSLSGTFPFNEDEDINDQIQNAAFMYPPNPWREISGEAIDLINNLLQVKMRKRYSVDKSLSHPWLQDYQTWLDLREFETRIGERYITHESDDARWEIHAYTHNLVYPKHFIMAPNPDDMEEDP
The following applies: at 0.1 µM.

In test [3] the target is T2, Serine/threonine-protein kinase D3 (Homo sapiens). The following applies: at 1 µM.
Test [4] addresses T3, cGMP-dependent protein kinase 1 (Homo sapiens) (UniProt Q13976).
T3 sequence (whole entry): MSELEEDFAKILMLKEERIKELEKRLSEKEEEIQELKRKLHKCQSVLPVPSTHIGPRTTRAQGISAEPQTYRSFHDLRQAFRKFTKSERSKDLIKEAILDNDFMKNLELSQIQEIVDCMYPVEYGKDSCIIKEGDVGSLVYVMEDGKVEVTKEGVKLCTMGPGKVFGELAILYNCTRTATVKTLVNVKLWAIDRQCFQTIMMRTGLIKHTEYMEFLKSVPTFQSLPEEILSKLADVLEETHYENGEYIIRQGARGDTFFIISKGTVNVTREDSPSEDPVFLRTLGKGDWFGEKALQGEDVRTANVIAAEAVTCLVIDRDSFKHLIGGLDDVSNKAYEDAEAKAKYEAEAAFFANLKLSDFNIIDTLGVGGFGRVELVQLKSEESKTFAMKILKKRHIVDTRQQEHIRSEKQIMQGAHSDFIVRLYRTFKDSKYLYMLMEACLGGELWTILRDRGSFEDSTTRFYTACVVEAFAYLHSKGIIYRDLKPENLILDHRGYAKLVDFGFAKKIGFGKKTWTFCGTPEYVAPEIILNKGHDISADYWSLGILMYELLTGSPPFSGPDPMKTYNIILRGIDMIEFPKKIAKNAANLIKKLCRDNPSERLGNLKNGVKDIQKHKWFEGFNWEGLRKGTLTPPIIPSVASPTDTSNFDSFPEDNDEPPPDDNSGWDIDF
Conditions: at 0.1 µM.

Test [5] addresses T3, cGMP-dependent protein kinase 1 (Homo sapiens). Conditions: at 1 µM.
Test [6] concerns the target T4, cGMP-dependent protein kinase 2 (Homo sapiens) (UniProt Q13237).
T4 sequence (whole entry): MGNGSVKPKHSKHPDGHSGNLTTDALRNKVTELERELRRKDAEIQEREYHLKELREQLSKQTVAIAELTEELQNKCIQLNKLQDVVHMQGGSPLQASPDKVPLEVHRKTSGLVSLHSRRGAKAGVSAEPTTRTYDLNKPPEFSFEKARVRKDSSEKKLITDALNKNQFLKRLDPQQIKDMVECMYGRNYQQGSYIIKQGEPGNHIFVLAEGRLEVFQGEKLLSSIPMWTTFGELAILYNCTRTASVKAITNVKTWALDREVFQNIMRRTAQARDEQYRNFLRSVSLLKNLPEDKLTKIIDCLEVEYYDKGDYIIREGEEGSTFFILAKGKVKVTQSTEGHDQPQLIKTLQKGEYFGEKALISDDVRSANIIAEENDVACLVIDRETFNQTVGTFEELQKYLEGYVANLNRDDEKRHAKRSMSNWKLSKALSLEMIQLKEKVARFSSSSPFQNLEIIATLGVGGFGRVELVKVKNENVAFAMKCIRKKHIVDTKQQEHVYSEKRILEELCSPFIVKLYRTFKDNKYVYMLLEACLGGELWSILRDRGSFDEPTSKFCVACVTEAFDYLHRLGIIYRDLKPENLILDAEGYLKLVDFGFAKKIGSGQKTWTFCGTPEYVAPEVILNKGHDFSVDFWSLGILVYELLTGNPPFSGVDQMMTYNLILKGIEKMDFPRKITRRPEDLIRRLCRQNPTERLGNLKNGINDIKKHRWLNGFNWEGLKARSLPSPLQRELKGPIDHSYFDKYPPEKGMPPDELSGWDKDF
The following applies: at 0.1 µM.

Test [7] concerns the target T4, cGMP-dependent protein kinase 2 (Homo sapiens). The following applies: at 1 µM.
For test [8], the target named is T5, cAMP-dependent protein kinase catalytic subunit PRKX (Homo sapiens) (UniProt P51817).
T5 sequence (whole entry): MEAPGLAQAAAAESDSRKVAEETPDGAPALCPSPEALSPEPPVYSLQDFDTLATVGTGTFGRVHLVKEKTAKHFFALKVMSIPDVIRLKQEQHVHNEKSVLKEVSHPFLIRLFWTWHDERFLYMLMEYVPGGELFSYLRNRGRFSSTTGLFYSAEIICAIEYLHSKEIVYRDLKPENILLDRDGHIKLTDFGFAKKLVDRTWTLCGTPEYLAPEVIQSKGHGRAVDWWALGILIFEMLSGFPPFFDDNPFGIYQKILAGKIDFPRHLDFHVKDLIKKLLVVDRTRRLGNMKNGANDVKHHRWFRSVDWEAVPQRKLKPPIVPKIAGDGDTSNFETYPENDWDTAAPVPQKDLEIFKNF
Conditions: at 0.1 µM.

Test [9] concerns the target T5, cAMP-dependent protein kinase catalytic subunit PRKX (Homo sapiens). The following applies: at 1 µM.
The target in test [10] is Rho-associated protein kinase 1 (Homo sapiens) (UniProt Q13464). Conditions: at 0.1 µM.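 Further: values are mean percent inhibition of ROCK1.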

The values that follow come from ChEMBL document CHEMBL1961873, “Compounds: GSK PKIS; Assays: Nanosyn kinase panel” (2012).

Rho-associated protein kinase 1 (Homo sapiens), sequence (Q13464 2-1354 limits assumed): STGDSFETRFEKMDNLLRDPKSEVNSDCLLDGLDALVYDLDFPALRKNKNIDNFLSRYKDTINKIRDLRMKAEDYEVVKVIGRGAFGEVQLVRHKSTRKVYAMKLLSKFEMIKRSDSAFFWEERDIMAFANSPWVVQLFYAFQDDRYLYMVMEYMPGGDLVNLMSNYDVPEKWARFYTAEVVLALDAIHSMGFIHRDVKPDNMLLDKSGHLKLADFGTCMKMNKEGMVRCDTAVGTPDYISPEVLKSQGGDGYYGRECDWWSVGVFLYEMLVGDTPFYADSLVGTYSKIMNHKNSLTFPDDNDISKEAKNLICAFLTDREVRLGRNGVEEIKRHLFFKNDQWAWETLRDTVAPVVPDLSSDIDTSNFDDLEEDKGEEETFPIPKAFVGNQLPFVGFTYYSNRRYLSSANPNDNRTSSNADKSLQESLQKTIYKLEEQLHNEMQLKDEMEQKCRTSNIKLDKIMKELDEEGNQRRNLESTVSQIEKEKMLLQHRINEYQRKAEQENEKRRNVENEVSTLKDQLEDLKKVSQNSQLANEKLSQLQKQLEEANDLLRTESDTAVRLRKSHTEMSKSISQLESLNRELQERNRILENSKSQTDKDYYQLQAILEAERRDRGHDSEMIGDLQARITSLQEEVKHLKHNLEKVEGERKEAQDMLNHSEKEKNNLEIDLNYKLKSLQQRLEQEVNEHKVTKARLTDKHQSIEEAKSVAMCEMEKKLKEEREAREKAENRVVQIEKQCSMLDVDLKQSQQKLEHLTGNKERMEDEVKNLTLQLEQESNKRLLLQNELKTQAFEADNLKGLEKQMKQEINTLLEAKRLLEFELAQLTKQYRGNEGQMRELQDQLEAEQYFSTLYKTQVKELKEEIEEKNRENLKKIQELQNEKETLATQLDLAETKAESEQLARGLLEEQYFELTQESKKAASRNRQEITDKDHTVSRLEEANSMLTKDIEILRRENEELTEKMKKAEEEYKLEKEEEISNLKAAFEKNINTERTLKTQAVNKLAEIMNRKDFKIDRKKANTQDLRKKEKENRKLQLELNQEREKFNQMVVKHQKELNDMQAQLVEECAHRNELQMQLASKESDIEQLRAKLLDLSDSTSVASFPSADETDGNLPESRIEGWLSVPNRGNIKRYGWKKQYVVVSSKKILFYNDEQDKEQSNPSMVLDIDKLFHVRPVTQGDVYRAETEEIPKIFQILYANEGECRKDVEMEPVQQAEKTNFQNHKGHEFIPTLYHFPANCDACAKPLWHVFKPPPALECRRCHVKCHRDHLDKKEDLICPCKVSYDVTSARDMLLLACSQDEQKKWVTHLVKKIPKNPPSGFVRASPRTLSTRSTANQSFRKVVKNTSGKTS

For orientation: inhibition means the change of the read-out against control, counted positive when it falls. Turning to `COc1ccccc1Nc1ncc(-c2ccccc2)o1`, the inhibition in [1] turned out to be 2.18%; in [2], 4.57%; in test [3], 4.66%; in test [4] it was 3.64%; in [5], 1.96%; in test [6], 3.07%. Besides, the inhibition was determined as 2.81% in test [7], 2.55% in test [8], 3.03% in test [9] and 2.99% in test [10].

Take `NS(=O)(=O)c1cccc(-c2ccc3c(NC(=O)C4CC4)n[nH]c3c2)c1`: the inhibition in [1] is -0.76%; in test [2], -0.43%; in [3], 0.3%; in test [4] it was 0.48%; in [5], 0.57%; in test [6] it was 0.6%. For the same compound, the inhibition in test [7] worked out at 1.3%; in test [8] it was 0.01%; in test [9], 1.02%; in [10] it was 1.29%.

`Cn1cc(C=C2C(=O)Nc3cccnc32)c2ccccc21`: the inhibition was found to be 9.92% in test [1]; 3.79% in test [2]; 10.3% in [3]; 1.8% in test [4]; 3.04% in test [5]; 1.83% in test [6]. The inhibition in test [7] is 3.03%; in test [8] it was 0.64%; in [9], 0.1%; in [10], 1.45%.

As to `COc1cc2c(cc1Nc1nc(N3CCc4ccccc43)c3cc[nH]c3n1)N(C(=O)CN(C)C)CC2`, the inhibition turned out to be 3.6% in test [1]; 1.51% in test [2]; 4.37% in test [3]; 2.84% in test [4]; 2.75% in test [5]; 2.18% in test [6]. Also, the inhibition in test [7] is 2.75%; in test [8], 0.6%; in [9], -1.42%; in test [10], 0.33%.

In the case of `O=C1NC(=O)C(c2ccc(Cl)cc2)=C1Nc1ccc(Cl)c(C(=O)O)c1`, the inhibition in test [1] was -0.34%; in [2] it was -1.37%; in [3] it was -0.38%; in test [4], -0.49%; in test [5] it was -0.47%; in test [6], -1.52%. Also, the inhibition is -0.68% in test [7], -1.61% in [8], -1.33% in [9] and -0.15% in test [10].

Regarding `O=C1NC(=O)C(N2CCc3ccccc32)=C1c1ccc(Cl)cc1`, the inhibition in [1] was found to be 4.56%; in [2], 5.53%; in [3], 6.02%; in test [4], 3.3%; in [5], 4.19%; in test [6], 2.11%. Further, the inhibition in test [7] turned out to be 4.33%; in [8], 1.91%; in test [9], 0.77%; in test [10], 1.88%.

In the case of `COc1ccc(-c2nn3ncccc3c2-c2ccnc(Nc3ccc(Cl)c(C(F)(F)F)c3)n2)cc1`, the inhibition is 4.34% in test [1]; 2.86% in test [2]; 3.78% in test [3]; 0.21% in [4]; 0.97% in [5]; 0.9% in [6]. Also, the inhibition in [7] amounted to 2.46%; in test [8], 0.84%; in test [9], 3.14%; in test [10], 1.25%.

`CS(=O)(=O)CCNCc1ccc(-c2ccc3ncnc(Nc4ccc(OCc5cccc(F)c5)c(C(F)(F)F)c4)c3c2)o1`: the inhibition is 5.13% in test [1]; 4.32% in test [2]; 3.88% in test [3]; 2.84% in test [4]; 5.15% in [5]; 1.78% in [6]. The inhibition in test [7] was found to be 3.11%; in [8], 2.44%; in test [9], 4.07%; in test [10], 1.46%.
